Measurements: the supplement of paper PMC11172423
Values without a mark were called inactive.

System: Falciformispora senegalensis CBS197.79
Assay: growth relative to untreated control; higher = less inhibition, active = 20 or less
Method in brief: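 Viability readout used either MTS (2 h, 490 nm) or resazurin (600 nm). Before this, hyphal fragments of M. mycetomatis MM55 or F. senegalensis CBS197.79 in colourless RPMI 1640 with L-glutamine and MOPS (68–72% transmission at 660 nm) had been exposed in 96-well plates to compound at 100 or 25 µM for 7 days at 37 °C. Growth denotes metabolic activity relative to the untreated growth control, with a medium-plus-dye blank subtracted from both.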

Structure (SMILES)	growth (25 µM)	growth (100 µM)
COc1ccc(CCN2CCC(Nc3nc4ccccc4n3Cc3ccc(F)cc3)CC2)cc1	12.9% (active)	15% (active)
Clc1ccc(C(OCCN2CCCCC2)c2ccccc2)cc1 (centres undefined)	100%	13.2% (active)
CN(c1cc(NC(=O)c2ccc(F)cc2)ccn1)C1CCN(Cc2cccc(F)c2)CC1	66%	30.2%
CN1CCN(C(=O)O[C@H]2c3nccnc3C(=O)N2c2ccc(Cl)cn2)CC1	106%	102%
CNC(=O)Oc1cccc2c1OC(C)(C)O2	86.8%	96%
O=C(NC(=O)c1c(F)cccc1F)Nc1ccc(Cl)cc1	92.8%	84.5%
CN/C(=N/CC1CCOC1)N[N+](=O)[O-] (centres undefined)	91.8%	92.9%
CN1COCN(Cc2cnc(Cl)s2)/C1=N/[N+](=O)[O-]	93%	86.8%
C=C(C)[C@H]1Cc2c(ccc3c2O[C@@H]2COc4cc(OC)c(OC)cc4[C@@H]2C3=O)O1	90.6%	102%
C[C@@H]1O[C@@H](O[C@@H]2C=C3CC[C@@H]4[C@H](CC[C@]5(C)[C@@H](c6ccc(=O)oc6)CC[C@]45O)[C@@]3(C)CC2)[C@H](O)[C@H](O)[C@H]1O	99.3%	104%
CC(COc1ccc(Oc2ccccc2)cc1)Oc1ccccn1 (centres undefined)	88.9%	75.6%
CC(C)=CC1C(C(=O)OC(C#N)c2cccc(Oc3ccccc3)c2)C1(C)C (centres undefined)	78.2%	101%
CN(C)[C@@H]1C(=O)C(C(N)=O)=C(O)[C@@]2(O)C(O)=C3C(=O)c4c(O)cccc4[C@@](C)(O)[C@H]3C[C@@H]12	99.7%	94.1%
Clc1cc(Cl)cc(Nc2nc3cnc(NC4CCCC4)cc3n2C2CCNC2)c1 (centres undefined)	52.2%	77.4%
CNC(=O)c1cc(C#N)cc(C)c1NC(=O)c1cc(Br)nn1-c1ncccc1Cl	89.6%	103%
COC(C)(C)CCCC(C)C/C=C/C(C)=C/C(=O)OC(C)C (centres undefined)	89.3%	97.8%
CNC(=O)O/N=C(/C)SC	86.2%	89.3%
CCC(CC)c1cccc(OC(=O)NC)c1.CCCC(C)c1cccc(OC(=O)NC)c1	98.4%	81.9%
COc1ccc(C[C@H]2NC[C@H](O)[C@H]2OC(C)=O)cc1	5.78% (active)	14.4% (active)

Structure (SMILES)	growth (25 µM)	growth (100 µM)
CN(C)CCn1c(Nc2cc(Cl)cc(C(F)(F)F)c2)nc2cnc(NC3CCC3)cc21	102%	104%
CCOC(=O)CC(SP(=S)(OC)OC)C(=O)OCC (centres undefined)	98.4%	95.2%
COC(=O)N(C(=O)N1CO[C@@]2(C(=O)OC)Cc3cc(Cl)ccc3C2=N1)c1ccc(OC(F)(F)F)cc1	100%	96.3%
CC(F)c1ncnc(NCCc2ccc(OC(F)(F)F)cc2)c1Cl (centres undefined)	90.5%	82.9%
CCN(CC)c1nc(C)cc(OP(=S)(OC)OC)n1	96%	95.6%
CNC(=O)Oc1cccc2ccccc12	99.6%	108%
N#Cc1nn(-c2c(Cl)cc(C(F)(F)F)cc2Cl)c(NCc2ccccn2)c1SC(F)F	85.6%	101%
Cc1c(COC(=O)[C@@H]2[C@H](C=C(Cl)C(F)(F)F)C2(C)C)cccc1-c1ccccc1	87.1%	95.2%
COc1cc(/C=N/c2c(SC(F)(F)F)c(C#N)nn2-c2c(Cl)cc(C(F)(F)F)cc2Cl)ccc1O	84.8%	90.9%
CNCCn1c(Nc2cc(Cl)cc(C(F)(F)F)c2)nc2cnc(NC3CC(F)(F)C3)cc21	69%	26.2%
COP(=S)(OC)Oc1nc(Cl)c(Cl)cc1Cl	91.7%	93.4%
Cc1cc(C2=NOC(c3cc(Cl)cc(Cl)c3)(C(F)(F)F)C2)ccc1C(=O)NCC(=O)NCC(F)(F)F (centres undefined)	92.4%	103%
CC[C@@H]1CCC[C@H](O[C@H]2CC[C@H](N(C)C)[C@@H](C)O2)[C@@H](C)C(=O)C2=C[C@@H]3[C@@H](C=C(C)[C@@H]4C[C@@H](O[C@@H]5O[C@@H](C)[C@H](OC)[C@@H](OC)[C@H]5OC)C[C@@H]34)[C@@H]2CC(=O)O1.CC[C@@H]1CCC[C@H](O[C@H]2CC[C@H](N(C)C)[C@@H](C)O2)[C@@H](C)C(=O)C2=C[C@@H]3[C@@H](C=C[C@@H]4C[C@@H](O[C@@H]5O[C@@H](C)[C@H](OC)[C@@H](OC)[C@H]5OC)C[C@@H]34)[C@@H]2CC(=O)O1	78.1%	93.3%
CC(c1ccc(C(F)(F)F)nc1)S(C)(=O)=NC#N (centres undefined)	91.2%	90.7%
C/C=C(\C)C(=O)O[C@H]1C[C@@H](OC(C)=O)[C@@]2(C(=O)OC)CO[C@H]3[C@@H](O)[C@@](C)([C@]45O[C@@]4(C)[C@H]4C[C@@H]5O[C@@H]5OC=C[C@@]54O)[C@H]4[C@]1(CO[C@]4(O)C(=O)OC)[C@@H]32	89.6%	96.1%
O=C(NC(=O)c1ccccc1Cl)Nc1ccc(OC(F)(F)F)cc1	84.1%	76.1%
O=C1C=C(N(Cc2ccc(Cl)nc2)CC(F)F)CO1	96.7%	89.3%
CC[C@H](C)[C@H]1O[C@]2(C=C[C@@H]1C)C[C@@H]1C[C@@H](C/C=C(\C)[C@@H](O[C@H]3C[C@H](OC)[C@@H](O[C@H]4C[C@H](OC)[C@@H](O)[C@H](C)O4)[C@H](C)O3)[C@@H](C)/C=C/C=C3\CO[C@@H]4[C@H](O)C(C)=C[C@@H](C(=O)O1)[C@]34O)O2.CO[C@H]1C[C@H](O[C@H]2[C@H](C)O[C@@H](O[C@@H]3/C(C)=C/C[C@@H]4C[C@@H](C[C@]5(C=C[C@H](C)[C@@H](C(C)C)O5)O4)OC(=O)[C@@H]4C=C(C)[C@@H](O)[C@H]5OC/C(=C\C=C\[C@@H]3C)[C@]54O)C[C@@H]2OC)O[C@@H](C)[C@@H]1O	92.5%	90%
